Measurements as given in PubChem BioAssay AID651679 (Broad Institute, 2012).
The other results are listed elsewhere or left out. Values without a mark were called inactive. How the calls were made is not given here.

Target: Adenosylmethionine-8-amino-7-oxononanoate aminotransferase (Mycobacterium tuberculosis (strain ATCC 25618 / H37Rv)) (UniProt P9WQ81)
Test: inhibition of M. tuberculosis BioA aminotransferase – biochemical, plate reader, cherry-pick samples, set 03, dose response (AID 651679);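 further: top concentration of the dilution series was 10 µM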
Conditions: purified BioA enzyme

Chain of Adenosylmethionine-8-amino-7-oxononanoate aminotransferase (Mycobacterium tuberculosis (strain ATCC 25618 / H37Rv)) (P9WQ81 whole entry, looked up): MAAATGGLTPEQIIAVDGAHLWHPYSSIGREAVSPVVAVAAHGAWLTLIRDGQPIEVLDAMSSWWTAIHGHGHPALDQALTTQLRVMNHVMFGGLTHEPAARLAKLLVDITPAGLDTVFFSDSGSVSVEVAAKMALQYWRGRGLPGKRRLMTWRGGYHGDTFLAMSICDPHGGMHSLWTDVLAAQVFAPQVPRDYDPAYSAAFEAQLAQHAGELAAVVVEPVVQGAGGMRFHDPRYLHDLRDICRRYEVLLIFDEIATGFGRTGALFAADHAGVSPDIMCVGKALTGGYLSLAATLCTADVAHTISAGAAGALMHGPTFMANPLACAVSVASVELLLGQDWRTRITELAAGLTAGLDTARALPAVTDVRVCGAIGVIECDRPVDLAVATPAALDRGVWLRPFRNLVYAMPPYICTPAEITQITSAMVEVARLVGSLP

Row | Compound | max activity
1 | Cc1ccc(Cc2c(C)nc3nc(SCC(=O)NCCN4CCOCC4)nn3c2C)cc1 | -9.07%
2 | C=CCn1c(SCc2c(C(=O)OC)sc(N)c2C(=O)OC)nnc1-c1ccc(Cl)cc1 | -8.75%
3 | Cc1nc2nc(SCC(=O)NCc3ccco3)nn2c(C)c1Cc1ccccc1 | -11.9% [at 0.16 µM]
4 | Cc1c(OC(C)C(=O)NCC2CCC(C(=O)O)CC2)ccc2c1oc(=O)c1ccccc12 (stereo not given) | -6.87% [at 0.3 µM]
5 | CC1(C)CC(=O)C=C(c2ccc3ncccc3c2)C1 | -6.7%
6 | Cc1c2cnn(CC(=O)NCc3ccccn3)c(=O)c2c(C)n1Cc1ccc(Cl)cc1 | -3.46% [at 10 µM]
7 | CC(=O)O[C@]1(C(C)=O)CC[C@H]2[C@@H]3C=C(C)C4=CC(=O)CC[C@]4(C)[C@H]3CC[C@@]21C | -6.47% [at 0.6 µM]
8 | COCCNC(=O)C[C@H]1CC[C@@H]2[C@H](COc3ccc(NC(=O)Nc4cccc(F)c4)cc3C(=O)N2C)O1 | 9.1%
9 | CC(=O)c1ccc(N2CCN(C(=O)c3ccc4nc[nH]c4c3)CC2)cc1 | 5.95% [at 10 µM]
10 | COc1cc(-c2n[nH]c(=S)n2Cc2ccccc2)cc(OC)c1OC | -6.94% [at 0.6 µM]
11 | O=c1[nH]c(N2CCN(Cc3ccc4c(c3)OCO4)CC2)nc2c1CCCC2 | -3.93% [at 5 µM]
12 | O=C(CSc1n[nH]c(-c2cccnc2)n1)Nc1ccnc2ccccc12 | -8.45%
13 | Cc1nc(=O)c(-c2ccccc2)c(C)n1-c1ccc(Br)cc1 | -5.48% [at 0.08 µM]
14 | CCC(CO)Oc1cc(NC(=O)c2cccc(F)c2)c2ncn(C(C)C)c2c1 (stereo not given) | -8.92%
15 | Cn1c(=O)c2c(nc(OCc3cccnc3)n2Cc2ccccc2)n(C)c1=O | -7.11% [at 0.3 µM]
16 | CCCOc1ccc2c3c(c(=O)oc2c1OCCC)CCC3 | 12.3% [at 1.2 µM]
17 | CS(=O)(=O)N1[C@H](C(=O)NCc2ccncc2)[C@@H](CO)[C@@H]2Cn3c(ccc(C4=CCCCC4)c3=O)[C@@H]21 | 4.42%
18 | O=C(c1ccncc1)N1CC[C@@H]2[C@H]1c1cc(Br)ccc1N[C@@H]2CO | -4.43%
19 | C=C(C)CSc1nc(N)c2c3c(sc2n1)CCC3 | -5.78%
20 | CC(=O)CSc1nnc(CSc2ncccn2)n1C1CCCCC1 | 4.14%
